Screening results deposited in PubChem by Broad Institute.
PglD inh: inhibitors of Campylobacter jejuni PglD acetyltransferase | purified PglD enzyme, DTNB colorimetric CoA detection | inhibition, % at 12.5 µM | 360,000 tested, 0.098% active | AID 602405; in the data active = inhibition above about 16%, passing the limit was not always enough; inconclusive = no clear call, values can overlap the other calls
DENV2 CPE: inhibitors of DENV2 cytopathic effect; DENV2-infected cells, cytopathic effect rescue, plate reader; 350,000 tested, 1.7% active; CPE inhibition, % at 9.99 µM; AID 651640; in the data active = CPE inhibition above about 20%, passing the limit was not always enough; inconclusive = no clear call, values can overlap the other calls; tested in BHK-21 cells;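 also: 0% = median of neutral control wells and 100% = median of positive control wells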
Rtt109 HAT inh: blocks Candida albicans Rtt109/Vps75 acetyltransferase activity. inhibition, % at 34.9 µM. AID 540336. 330,000 tested, 0.16% active. purified Rtt109/Vps75, ThioGlo CoA-SH fluorescence, 4 h. Q5AAJ8;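 active = inhibition of at least 50% in every replicate; inconclusive = best replicate reaches 50% inhibition but some replicates fall short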
Target sequence (Q5AAJ8 whole entry, looked up): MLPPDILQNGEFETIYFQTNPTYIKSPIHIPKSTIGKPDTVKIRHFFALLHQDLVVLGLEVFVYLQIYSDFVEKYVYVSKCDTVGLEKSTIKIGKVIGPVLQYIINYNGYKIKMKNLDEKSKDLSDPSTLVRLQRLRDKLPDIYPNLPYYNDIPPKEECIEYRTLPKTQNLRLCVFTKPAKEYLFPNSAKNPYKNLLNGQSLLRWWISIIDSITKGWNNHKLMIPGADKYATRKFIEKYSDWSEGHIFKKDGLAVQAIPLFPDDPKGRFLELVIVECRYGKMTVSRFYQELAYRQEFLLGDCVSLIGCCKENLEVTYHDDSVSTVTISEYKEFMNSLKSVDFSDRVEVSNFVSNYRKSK
Glyco luc inh: blocks N-linked glycosylation in D54 reporter cells; D54 ERlucT glycosylation luciferase reporter, 24 h; percent of 100 nM tunicamycin response; reporter increase, % at 12.5 µM; 360,000 tested, 0.23% active; AID 588692;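 active = mean luciferase reporter signal, scaled so untreated is 0 and the glycosylation-blocking control 100, at or above a set limit in every replicate; inconclusive = mean reaches the limit but not every replicate does; inactive = mean below the limit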;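 also: luciferase carries N-glycosylation sites so blocking glycosylation raises the light; 0% = median of neutral control wells and 100% = median of 100 nM tunicamycin wells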
Numbers without * were called inactive; ? = inconclusive; / = not tested or not shown. The full list was thinned out, with hits kept by preference.

SMILES | PglD inh | DENV2 CPE | Rtt109 HAT inh | Glyco luc inh
COCCCNC(=O)C[C@@H]1C[C@@]2(C(=O)OC)CC(C)(C)CC=C2N(Cc2ccco2)C1=O | / | 21* | / | /
O=C(CN1CCN(Cc2ccccc2)CC1)NCc1ccc(Cl)cc1 | -3 | 16 | -4 | -1
COC(=O)[C@@]1(Cc2ccccc2N=[N+]=[N-])N=C(c2ccc(OCCCO)cc2)O[C@H]1c1ccccc1CN=[N+]=[N-] | 4 | 14 | / | /
COc1ccc(/C=C2/C(=O)N(c3cccc(F)c3)N=C2C)c(OC)c1 | -6 | 37* | 12 | 2
COc1ccc(S(=O)(=O)N2CC[C@@H]3[C@H](CO)N(C)c4ccc(-c5ccc(F)cc5)cc4[C@@H]32)cc1 | -9 | -21 | / | /
N#C[C@H]1[C@H](c2ccc(-c3ccccc3F)cc2)[C@@H](CO)N1C(=O)C1CC1 | -3 | 30* | / | /
C#CCOCCOCCOCCNc1nc(N2CCN(C(=O)[C@H](CC(N)=O)n3cc(C(N)[C@@H](C)CC)nn3)CC2)nc(N2CCN(C(=O)[C@H](CCCCN)n3cc([C@@H](N)CC(N)=O)nn3)CC2)n1 (stereo partly drawn) | -1 | -3 | 13 | 0
Cc1ccc(S(=O)(=O)Nc2ccc3c(c2)C(=O)N([C@H](C)CO)C[C@H](C)[C@@H](CN(C)S(=O)(=O)c2ccc(Cl)cc2)OCCCC[C@H](C)O3)cc1 | 5 | 37* | / | /
COc1ccc(C#Cc2ccc3c(c2)[C@H]2[C@H](CCN2S(=O)(=O)c2ccccc2C)[C@H](CO)N3C)cc1 | 2 | -2 | / | /
C[C@@H]1CN([C@H](C)CO)C(=O)Cc2cc(NC(=O)Nc3ccccc3)ccc2O[C@@H]1CN(C)C(=O)NC1CCCCC1 | -2 | 35* | / | /
C/C=C/c1ccc([C@@H]2[C@H](CO)N(Cc3cncnc3)C23CN(C(=O)CC2CC2)C3)cc1 | / | 11 | / | /
CCCCNC(=O)c1onc(CS(=O)(=O)c2ccccn2)c1C(=O)NCCCC | 3 | 40* | -16 | -1
COc1cccc(CN2CCC3(CC2)CN(C(=O)C2CC2)[C@H](CO)c2[nH]c4cc(OC)ccc4c23)c1 | / | -9 | / | /
CN(C)C(=O)c1cccc(-c2ccc([C@@H]3[C@H](CO)N4CCCCN(C(=O)C5CCC5)C[C@@H]34)cc2)c1 | 4 | 11 | / | /
COc1cccc(C#Cc2cnc3c(c2)C(=O)N([C@@H](C)CO)C[C@@H](C)[C@@H](CN(C)C(C)=O)O3)c1 | 0 | -1 | / | /
CCC(=O)Nc1ccc2c(c1)C(=O)N(C)C[C@H](OC)[C@H](C)CN(CC1CCOCC1)[C@@H](C)CO2 | 3 | / | / | /
CC(C)CC#Cc1ccc([C@@H]2[C@H](CO)N3CCCCN(C(=O)c4ccc5c(c4)OCO5)C[C@@H]23)cc1 | 2 | 3 | / | /
O=C(Nc1cc(F)ccc1F)N1CC(=O)N2[C@@H](CO)[C@@H](c3ccc(-c4cccnc4)cc3)[C@@H]2C1 | / | 23* | / | /
C[C@H](CO)N1C[C@H](C)[C@H](CN(C)Cc2ccccc2)Oc2ccc(NC(=O)CCCCCC(=O)Nc3ccccc3N)cc2CC1=O | 0 | 58* | / | /
O=S(=O)(c1cccs1)N1CCCCN2[C@H](CO)[C@H](c3ccc(-c4ccccc4)cc3)[C@@H]2C1 | -2 | 23* | / | /
C[C@H](CO)N1C[C@H](C)[C@H](CN(C)C(=O)Nc2ccc3c(c2)OCO3)OCCCC[C@H](C)Oc2ccc(NS(=O)(=O)c3ccccc3)cc2C1=O | -2 | 13 | / | /
COc1cc(OC)cc(-c2c(-c3cccs3)c3cc(Br)ccc3n2C)c1 | 0 | -23 | -5 | -1
C[C@H]1CN([C@@H](C)CO)C(=O)c2cc(NC(=O)CCC(F)(F)F)ccc2O[C@H]1CN(C)CC1CCCCC1 | -1 | -6 | / | /
C[C@@H]1CCCCO[C@@H](CN(C)C(=O)c2ccncc2)[C@H](C)CN([C@@H](C)CO)C(=O)c2cc(NC(=O)c3ccncc3)ccc2O1 | -4 | ? | / | /
N#C/C(=C\c1cccnc1)c1nc2ccccc2[nH]1 | 0 | -4 | / | 42*
SMILES | PglD inh | DENV2 CPE | Rtt109 HAT inh | Glyco luc inh
CN(C(=O)CSCC(=O)Nc1ccc(Cl)cc1)C1CCCCC1 | -1 | 62* | 2 | 0
COCC(=O)N1C[C@@H](C)[C@H](OC)CN(C)C(=O)c2ccc(NC(=O)Nc3ccccc3)cc2OC[C@@H]1C | / | 6 | / | /
Cc1noc(C)c1NC(=O)Nc1ccc2c(c1)CC(=O)N([C@H](C)CO)C[C@H](C)[C@H](CN(C)C(=O)Nc1ccccc1)O2 | 1 | 20* | / | /
COc1ccccc1NC(=O)N1CC(=O)N2[C@H](C1)[C@@H](c1ccc(-c3ccc(F)cc3)cc1)[C@@H]2CO | / | 7 | / | /
COc1ccc2c3c([nH]c2c1)[C@@H](CO)N(C(=O)Nc1ccc(F)cc1)CC31CCN(Cc2cc(-c3ccccc3)on2)CC1 | / | -5 | / | /
O=C1c2ccccc2/C(=C\c2ccc(Br)nc2)N1c1ccccc1 | / | 47* | / | /
N#C[C@H]1[C@H](c2ccccc2-c2ccccc2F)[C@@H](CO)N1C(=O)C1CC1 | / | 22* | / | /
Cc1cccc(NC(=O)CCN2C(=O)c3ccccc3C2=O)c1 | 1 | 8 | 59* | 0
COc1cc(-c2nnc(SCC(=O)N3CCOCC3)o2)cc(OC)c1OC | -1 | -1 | 6 | 5
CN(C)S(=O)(=O)c1ccc(N2CCCC2)c(C(=O)NCC(=O)Nc2ccc(F)c(F)c2)c1 | -2 | 0 | 5 | -2
Cc1ncc([N+](=O)[O-])n1CC(=O)Nc1ccc(F)c(F)c1 | -1 | 35* | 0 | 1
C/C(CC1CC(COCC(C)C)OC1=O)=N\NC(N)=S (stereo not drawn) | / | 91* | 6 | 3
COc1ccc(NC(=O)Nc2ccc3c(c2)C(=O)N([C@H](C)CO)C[C@H](C)[C@H](CN(C)Cc2ccccc2)OCCCC[C@@H](C)O3)cc1 | 0 | 26* | / | /
CCOc1ccc(N(CC(=O)NC2CCCC(C)C2C)S(=O)(=O)c2c(C)noc2C)cc1 (stereo not drawn) | 2 | 26* | 8 | -4
O=C(C[C@@H]1CC[C@H]2[C@@H](COC[C@H](O)CN2C(=O)c2ccncc2)O1)Nc1ccc(-c2ccccc2)cc1 | -2 | 28* | / | /
Cc1ccc(S(=O)(=O)N(C)C[C@@H]2Oc3ccc(NC(=O)CCC(F)(F)F)cc3CC(=O)N([C@@H](C)CO)C[C@@H]2C)cc1 | -1 | 2 | -2 | 33*
C[C@@H]1CN([C@H](C)CO)C(=O)c2cc(NC(=O)Nc3ccc4c(c3)OCO4)ccc2O[C@@H](C)CCCCO[C@H]1CN(C)S(=O)(=O)c1ccc(Cl)cc1 | 6 | 38* | / | /
C[C@H]1CN([C@@H](C)CO)C(=O)Cc2cc(NC(=O)CCCCCC(=O)Nc3ccccc3N)ccc2O[C@@H]1CN(C)Cc1ccc(C(F)(F)F)cc1 | -2 | -5 | / | /
CCc1cc(=O)oc2cc(OCC(=O)NC3CC(C)(C)NC(C)(C)C3)ccc12 | -4 | 36* | -8 | 0
C[C@@H]1CN([C@H](C)CO)C(=O)c2cc(NC(=O)Nc3ccccc3)ccc2O[C@@H](C)CCCCO[C@@H]1CN(C)Cc1ccc(C(F)(F)F)cc1 | 1 | -4 | / | /
CO[C@H]1CN(C)C(=O)c2cc(NC(=O)Nc3ccc(Cl)cc3)ccc2OC[C@@H](C)N(C)C[C@H]1C | 4 | 12 | / | /
COc1ccc(C(C)(NC(C)=O)c2nc(-c3cccc(F)c3)cs2)cc1 (stereo not drawn) | -2 | 29* | / | 0
